Measured values as given in PubChem BioAssay (NCATS).
Records with an inconclusive call do not appear. Active and inactive are the calls of the source. The call rests on the fitted dose curve; in most records, active means well fitted inhibition curve with a large enough effect; inconclusive means small, poorly fitted or top-dose-only effect; inactive means flat fitted curve, though single readings scatter.

How the values were obtained:
Assay in all cases: Cytotoxic Profiling of Annotated Libraries Using Quantitative High-Throughput Screening (AID 1296008); further: nearly all actives have a fitted effect of over 60% in size
Details in all cases: Five cell lines viability, CellTiter-Glo ATP luminescence, 48-72 h; max response: active compounds read low
[1] = tested on: CRL-7250
Procedure, shortened: (§1)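 Cells exposed to compounds for 48 or 72 hr at 37 degrees Celsius. Viability read as ATP-coupled luminescence with CellTiter-Glo after 10 min at room temperature.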

[2] = tested on: HEK293
Procedure, shortened: as §1

[3] = tested on: HaCat
Procedure, shortened: as §1

[4] = tested on: KB-3-1
Procedure, shortened: as §1

[5] = tested on: NIH3T3
Procedure, shortened: as §1

Measured: max response
On the % scale 0 is the no-effect control and ±100 the full control effect.

CC(C)=CCC[C@](C)(O[C@@H]1O[C@H](CO[C@@H]2OC[C@H](O)[C@H](O)[C@H]2O)[C@@H](O)[C@H](O)[C@H]1O)[C@H]1CC[C@]2(C)[C@@H]1[C@H](O)C[C@@H]1[C@@]3(C)CC[C@H](O[C@@H]4O[C@H](CO)[C@@H](O)[C@H](O)[C@H]4O[C@@H]4O[C@H](CO)[C@@H](O)[C@H](O)[C@H]4O)C(C)(C)[C@@H]3CC[C@]12C
inactive: [1] | [2] 3.96% | [3] | [4] 1.14% | [5]

COC(=O)C1=CO[C@@H](O[C@@H]2O[C@H](CO)[C@@H](O)[C@H](O)[C@H]2O)[C@@H]2C(CO)=CC[C@H]12
inactive: [1] 3.17% | [2] -17.4% | [3] | [4] | [5] -0.343%

CC(C)(CC(=O)N1CCCC1)NCC(=O)N1C[C@@H](F)C[C@H]1C#N
inactive: [1] -2.43% | [2] -0.937% | [3] -28% | [4] 1.01% | [5]

CC(=O)c1[nH]cc(CCC(=O)O)c1CC(=O)O
inactive: [1] | [2] -1.24% | [3] | [4] | [5] -3.85%

COc1ccc(C2OCC3C(c4cc(OC)c5c(c4)OCO5)OCC23)cc1OC (stereo not given)
inactive: [1] 3.22% | [2] 1.08% | [3] | [4] -4.07% | [5]

C=C1C(OC(C)=O)[C@@]23CCC4[C@](C)(C(=O)O)CCC[C@@]4(C)[C@]2(O)CC[C@H]1C3 (stereo not given in full)
inactive: [1] 1.93% | [2] -3.51% | [3] | [4] 0.958% | [5]

CC1(C)CC=C(C#Cc2ccccc2)c2cc(/C=C/c3ccc(C(=O)O)cc3)ccc21
inactive: [1] -4.79% | [2] 1.6% | [3] | [4] 3.78% | [5] -4.98%

C[C@@]12CC3(S(=O)(=O)O)OC(O1)[C@]1(COC(=O)c4ccccc4)[C@H]3C[C@]21O[C@@H]1O[C@H](CO)[C@@H](O)[C@H](O)[C@H]1O
inactive: [1] 2.31% | [2] 2.36% | [3] | [4] | [5]

C[C@H]1[C@H](C)CC[C@]2(C(=O)O)CC[C@]3(C)C(=CCC4[C@@]5(C)C[C@@H](O)[C@H](O)C(C)(C)C5CC[C@]43C)[C@H]12 (stereo not given in full)
inactive: [1] | [2] 3.03% | [3] -6.87% | [4] -2.55% | [5]

C=C(C)C1Cc2c(ccc3c2OCC(c2ccc(O)cc2O)C3)O1 (stereo not given)
inactive: [1] -23.3% | [2] -18.8% | [3] | [4] -21.6% | [5] -8.17%

CC1C(=O)OCC2=CC[N+]3([O-])CCC(OC(=O)C(C)(O)C1(C)O)C23 (stereo not given)
inactive: [1] 2.6% | [2] 3.51% | [3] | [4] 7.03% | [5]

CC/C=C\[C@H](O)[C@H](O)C1=C(C)C(=O)[C@]2(O1)C(=O)N[C@@](O)(C(=O)c1ccccc1)[C@@H]2O
inactive: [1] | [2] 2.91% | [3] -6.31% | [4] | [5]

CCC1(O)CC2c3cc(OC)c(OC)cc3CCN2CC1CC(C)C (stereo not given)
inactive: [1] -19.7% | [2] 0.903% | [3] -10.4% | [4] 7.48% | [5]

C/C(=C\CCC(C)(C)O)CCO[C@@H]1O[C@H](CO[C@@H]2O[C@@H](C)[C@H](O)[C@@H](O)[C@H]2O)[C@@H](O)[C@H](O)[C@H]1O
inactive: [1] | [2] -3.15% | [3] | [4] 4.26% | [5]

O=C(O)c1cc(C(F)(F)F)ccc1N1CC[C@H](OCc2ccccn2)C1
inactive: [1] | [2] -6.22% | [3] | [4] 6.78% | [5]

CC(=O)OCC1=C[C@@H]2OC(=O)C3=CO[C@@H](O[C@@H]4O[C@H](CO)[C@@H](O)[C@H](O)[C@H]4O)[C@H]1[C@@H]32
inactive: [1] 2.42% | [2] 4.59% | [3] | [4] | [5] 0.706%

CN1CCc2cc(Cl)c(O)cc2[C@@H](c2cccc3c2OCC3)C1
inactive: [1] | [2] -11.4% | [3] -1.65% | [4] -4.72% | [5]

COc1cc(C(C)=O)ccc1O[C@@H]1O[C@H](CO)[C@@H](O)[C@H](O)[C@H]1O
inactive: [1] -12.2% | [2] -0.593% | [3] | [4] 6.72% | [5] 0.808%

CC1C2=CC(=O)OC2(O)CC2C1CCC1C(C)(C)CCC(O)C21C (stereo not given)
inactive: [1] -5.55% | [2] -27.5% | [3] | [4] -9.97% | [5] 0.733%

CC(C)=CCC[C@](C)(O[C@@H]1O[C@H](CO[C@@H]2O[C@@H](CO)[C@H](O)[C@H]2O)[C@@H](O)[C@H](O)[C@H]1O)[C@H]1CC[C@]2(C)[C@@H]1[C@H](O)C[C@@H]1[C@@]3(C)CC[C@H](O[C@@H]4O[C@H](CO)[C@@H](O)[C@H](O)[C@H]4O[C@@H]4O[C@H](CO)[C@@H](O)[C@H](O)[C@H]4O)C(C)(C)[C@@H]3CC[C@]12C
inactive: [1] 2.09% | [2] -3.56% | [3] | [4] | [5] -28.7%

COC(=O)c1c(CC=C(C)C)c(OC2OC(CO)C(O)C(O)C2O)c2ccccc2c1OC1OC(CO)C(O)C(O)C1O (stereo not given)
inactive: [1] | [2] -10.1% | [3] | [4] | [5]

CC(=O)OC(C)C(C)(O)C(=O)O[C@@H]1CC[C@]2(C)CC(=O)C(=C(C)C)C[C@H]2[C@]1(C)OC(C)=O (stereo not given in full)
inactive: [1] -0.377% | [2] 0.4% | [3] | [4] 6.09% | [5] -1.04%

O=C(O)c1ccnc(-c2cc(C(=O)NCCc3ccccc3)ccn2)c1
inactive: [1] 0.77% | [2] -13.9% | [3] | [4] 6.53% | [5] -2.98%

N#Cc1cccc(-c2nc(-c3cccnc3)no2)c1
inactive: [1] -3.07% | [2] -8.6% | [3] | [4] | [5]

O=C(/C=C/c1ccc(O)c(O)c1)O[C@H]1[C@@H]2C=CO[C@@H](O[C@@H]3O[C@H](CO)[C@@H](O)[C@H](O)[C@H]3O)[C@@H]2[C@@]2(CO)O[C@@H]12
inactive: [1] -3.33% | [2] -6.64% | [3] | [4] | [5] -4.11%

CCOC(=O)C(CCc1ccccc1)NC1CCCN2CCCC(C(=O)O)N2C1=O (stereo not given)
inactive: [1] 2.69% | [2] | [3] 1.44% | [4] 2.78% | [5] 0.311%

Cc1c(C)c(NCC(=O)N(C)C2CCN(Cc3ccc(C(N)=O)cc3)CC2)c(C)c(C)c1N
inactive: [1] | [2] -11.3% | [3] | [4] -3.8% | [5] 2.96%

C=C1CC23CC1CCC2C12OC(=O)C(C)(C(O)CC1O)C2C3C(=O)O (stereo not given)
inactive: [1] -0.83% | [2] -15.6% | [3] | [4] 1.34% | [5] -6.25%

C/C=C/C=C/C=C/C(=O)N(C)C(C(=O)NC(C)C(=O)N1CCCC1C(N)=O)C(C)C (stereo not given)
inactive: [1] -4.46% | [2] 2.9% | [3] | [4] | [5] 0.323%

O=C(/C=C/c1ccccc1)O[C@@H]1[C@@H](CO)O[C@@](CO)(O[C@H]2O[C@H](CO)[C@@H](O)[C@H](O)[C@H]2O)[C@H]1O
inactive: [1] | [2] 0.967% | [3] | [4] -2.31% | [5] 2.88%

OCC1=C[C@@H](O)[C@@H]2C=CO[C@@H](O[C@@H]3O[C@H](CO)[C@@H](O)[C@H](O)[C@H]3O)[C@H]12
inactive: [1] -1.82% | [2] 0.828% | [3] | [4] | [5] 4.6%

C=C1C[C@]23C[C@@]1(O)CC[C@H]2[C@@]12C=C[C@H](O)[C@@](C)(C(=O)O1)[C@H]2[C@@H]3C(=O)O
inactive: [1] 0.765% | [2] -0.839% | [3] | [4] 7.38% | [5] 2.3%

C/C(=C\C1CCC(C)C2CCC3(C)OC123)C(=O)O (stereo not given)
inactive: [1] -0.564% | [2] -3.45% | [3] 4.2% | [4] 8.09% | [5]

Cc1nc(-c2cccnc2)sc1C(=O)Nc1ccccc1-c1cn2c(CN3CCOCC3)csc2n1
inactive: [1] -2.14% | [2] -4.67% | [3] | [4] -10.4% | [5] -1.07%

CCC(C)C(C(=O)O)N1Cc2c(OCC=C(C)C)c(C)c(OC)c(C(=O)O)c2C1=O (stereo not given)
inactive: [1] 0.564% | [2] -3.21% | [3] | [4] | [5] -10.1%

C[C@@H]1C(=O)O[C@H]2[C@H]1CC[C@@]1(C)C(=O)C=C[C@@](C)(O)[C@H]21
inactive: [1] -5.99% | [2] | [3] -2.04% | [4] 1.69% | [5] 4.77%

Cc1sc(C)c(C(=O)NC2(c3ccc(C(=O)O)cc3)CC2)c1Cc1ccc(C(F)(F)F)cc1
inactive: [1] -2.74% | [2] -5.46% | [3] | [4] 8.32% | [5]

COc1ccc(C(=O)CC(=O)O)c2c1C=CC(C)(C)O2
inactive: [1] | [2] -7.49% | [3] | [4] 7.77% | [5] -1.38%

O=C(OCc1ccccc1O[C@@H]1O[C@H](CO)[C@@H](O)[C@H](O)[C@H]1O)C1(O)C=CCCC1O (stereo not given in full)
inactive: [1] 3.78% | [2] 2.2% | [3] -2.8% | [4] 5.3% | [5]

O=C(OC(C(F)(F)F)C(F)(F)F)N1CCN(Cc2cccc(Oc3ccccc3)c2)CC1
inactive: [1] | [2] -26.5% | [3] | [4] -5.42% | [5] 4.82%
